# Assay results: PubChem BioAssay (NCATS)
# Records with an inconclusive call do not appear. Entries that show only a call come without a potency. Active and inactive are the calls of the source. The call rests on the fitted dose curve; tested in HEK293 reporter line.
# Assay: qHTS for Inhibitors of the Functional Ribonucleoprotein Complex (vRNP) of Lassa (LASV) Arenavirus: LASV Primary Screen - GLuc reporter signal (AID 1347082); further: nearly all actives have a fitted effect of over 60% in size
# Details: LASV minigenome vRNP, Gaussia luciferase reporter; series mostly up to 57.5 µM
# Potency means the concentration at half of the fitted maximal effect.
row,SMILES,Potency
1,Cc1ccc(C(=O)c2ccc(CC(=O)O)n2C)cc1,inactive
2,COc1ccc(/C(C)=C/C(=O)O)c(OC)c1,inactive
3,CC[N+](CC)(CC)CCOc1cccc(OCC[N+](CC)(CC)CC)c1OCC[N+](CC)(CC)CC,inactive
4,CN1C[C@@H]2C[C@H]1CN2c1cc2c(cc1F)c(=O)c(C(=O)O)cn2C1CC1,inactive
5,CC(C)C[C@H]1C(=O)N2CCC[C@H]2[C@]2(O)O[C@](NC(=O)[C@@H]3C=C4c5cccc6[nH]c(Br)c(c56)C[C@H]4N(C)C3)(C(C)C)C(=O)N12,inactive
6,NC(=O)CC[C@@H]1NC(=O)[C@H](Cc2ccccc2)NC(=O)[C@H](Cc2ccc(O)cc2)NC(=O)CCSSC[C@@H](C(=O)N2CCC[C@H]2C(=O)N[C@@H](CCCN=C(N)N)C(=O)NCC(N)=O)NC(=O)[C@H](CC(N)=O)NC1=O,inactive
7,CCCc1c(OCCCCc2nn[nH]n2)ccc(C(C)=O)c1O,inactive
8,NC(=O)NC1N=C([O][Al])NC1=O (configuration not stated),inactive
9,CC1CCc2c(N3CCC(O)CC3)c(F)cc3c(=O)c(C(=O)O)cn1c23 (configuration not stated),inactive
10,NC(=O)c1ncn([C@@H]2O[C@H](CO)[C@@H](O)[C@H]2O)c1O,inactive
11,CC(=O)c1ccc(OCC(=O)N2CCCCC2)cc1,inactive
12,CC[C@H](C)C(=O)O[C@H]1C[C@H](O)C=C2C=C[C@H](C)[C@H](CC[C@@H](O)C[C@@H](O)CC(=O)O)[C@H]21,inactive
13,CC(C)(C)NC[C@H](O)COc1nsnc1N1CCOCC1,inactive
14,CC(C)(C)NCC(O)COc1ccccc1OCC1CCCO1 (configuration not stated),inactive
15,C#CCC(Cc1cnc2nc(N)nc(N)c2n1)c1ccc(C(=O)N[C@@H](CCC(=O)O)C(=O)O)cc1 (some centres not stated),544 nM (active)
16,O=C(NCC(O)CO)c1c(I)c(C(=O)NCC(O)CO)c(I)c(N(CCO)C(=O)CO)c1I (configuration not stated),inactive
17,CCn1ccc(NS(=O)(=O)c2ccc(N)cc2)nc1=O,inactive
